Screening data (PubChem BioAssay)
Rows were chosen to be rich in hits. Some 19% of all compounds tested hit in one or more screens of this group.
Pf growth 96h: P. falciparum growth inhibition at 96 hour, primary screen for plastid delayed-death inhibitors; P. falciparum luciferase reporter growth, 96 h; Potency, µM (doses to about 28.7 µM), inactives show top-dose activity change, negative = inhibition, usual class: inhibitors; actives 6.9% (n = 320,000); note: potency is the fitted concentration of half-maximal effect; % is set by controls: 0 for no effect and ±100 for the full control effect
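Parasite growth measured via integrated firefly luciferase reporter in P. falciparum. Infected erythrocytes at 2% hematocrit, 0.05% parasitemia final were treated 96 hours at 37 C under 5% CO2, and luminescence was read.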
CHX counter: counter-screen hit for Shiga toxin inhibitors, cycloheximide; cell reporter, cycloheximide protein synthesis inhibition counterscreen; max response, %; actives 12% (n = 300,000); in the data active = max response mostly above about 13%, no sharp cut-off; inactive = mostly below about 14%; note: read at 38.3 µM for the half of the compounds with a filed dose; 0% is about no effect
Lassa entry inh: Lassa virus entry inhibition; Potency, µM (highest dose often 37.9 µM), for inactives: at the highest dose activity change, negative = inhibition, hits mostly inhibitors; actives 1.2% (n = 300,000); Lassa virus pseudotype entry inhibition, cell reporter; calls by dose curve; tested in HEK293 cells; note: potency is the fitted concentration of half-maximal effect; % is set by controls: 0 for no effect and ±100 for the full control effect; nearly all actives have a fitted effect of over 50% in size
Pf growth 48h: inhibits P. falciparum growth in the first generation, 48 h; P. falciparum luciferase growth in erythrocytes, 48 h; Potency, µM (doses to about 28.7 µM), for the others: at the highest dose activity change, negative = inhibition, actives largely listed as inhibitors; actives 5.9% (n = 310,000); AID 504832; note: potency is the fitted concentration of half-maximal effect; % is set by controls: 0 for no effect and ±100 for the full control effect
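Cell-based growth assay: transgenic P. falciparum expressing firefly luciferase, cultured in red cells within RPMI 1640 containing 0.5% w/v Albumax, 24 mM bicarbonate and gentamycin. A drop in luciferase activity indicates inhibition.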
Shiga toxin inh: Shiga toxin inhibition; Vero cells, Shiga toxin protein synthesis inhibition reporter; inhibition, % at 38.7 µM; actives 9.2% (n = 290,000); in the data active = inhibition mostly above about 28%, no sharp cut-off; inactive = mostly below about 43%; note: 0% is about no effect
Marburg entry inh: Marburg virus entry inhibition. Marburg virus pseudotyped entry inhibition, cell reporter. Potency, µM (top dose mostly 37.8 µM), inactives show top-dose activity change, negative = inhibition, hits mostly inhibitors. actives 1.8% (n = 300,000). AID 540276; calls by dose curve; tested in HEK293 cells; note: potency is the fitted concentration of half-maximal effect; % is set by controls: 0 for no effect and ±100 for the full control effect
* hit, by the source's call; [ ] = dose if it differs, or a comment. Unless noted, calls come from the whole dose curve; as a rule, active = well fitted inhibition curve with a large enough effect; inconclusive = small, poorly fitted or top-dose-only effect, or another doubt; inactive = no such curve, though single readings can be large or run the other way.

Results for COc1ccc(NC(=O)CC(c2ccco2)C(C)C)cc1 (stereo unspecified) ?
Pf growth 96h: -13%; CHX counter: 21*; Lassa entry inh: inconclusive; Pf growth 48h: inconclusive; Shiga toxin inh: 6; Marburg entry inh: 13%

What do the screens show for `COc1cc(OC)cc(-c2nc(-c3ccccc3)no2)c1`?
CHX counter: 17*; Lassa entry inh: 18%; Pf growth 48h: 148%; Shiga toxin inh: 55; Marburg entry inh: 25%

What do the screens show for `CC(=O)c1cccc(NC(=O)C(OC(=O)c2cccs2)c2ccccc2)c1` (stereo unspecified)?
Pf growth 96h: inconclusive; CHX counter: 4; Lassa entry inh: 30%; Pf growth 48h: -20%; Shiga toxin inh: -9; Marburg entry inh: inconclusive

Results for Cc1c(C(=O)NCCO)[n+](=O)c2ccccc2n1[O-] ?
Pf growth 96h: -30%; Pf growth 48h: -8%

How did CCCCn1c(O)c(C(CC)=NCc2ccc3c(c2)OCO3)c(=O)[nH]c1=O do in these assays?
Pf growth 96h: 13%; CHX counter: 0; Lassa entry inh: inconclusive; Pf growth 48h: inconclusive; Shiga toxin inh: -12; Marburg entry inh: inconclusive

What do the screens show for `CC(C)c1ccc(/C=C/C(=O)Nc2nncs2)cc1`?
Pf growth 96h: 68%; CHX counter: 49*; Lassa entry inh: 8.9µM*; Pf growth 48h: 127%; Shiga toxin inh: 33*; Marburg entry inh: inconclusive

What do the screens show for `NC(N)=N/N=C/c1ccc(OS(=O)(=O)c2ccccc2)cc1`?
Pf growth 96h: -14%; CHX counter: 2; Pf growth 48h: 2.1µM*; Shiga toxin inh: 29

What do the screens show for `COc1ccc(C2C(C#N)=C(N)Oc3c2sc2nc(C)cc(C)c32)cc1` (stereo unspecified)?
CHX counter: 1; Lassa entry inh: inconclusive; Pf growth 48h: -1%; Shiga toxin inh: -1; Marburg entry inh: inconclusive

Results for O=C(Nc1cc2ccccc2oc1=O)c1ccccc1 ?
Pf growth 96h: 11%; CHX counter: 31*; Lassa entry inh: 2.5µM*; Pf growth 48h: 386%; Shiga toxin inh: 87*; Marburg entry inh: 1.3µM*

How did COc1ccc(CCCC(=O)Nc2ccccc2F)cc1 do in these assays?
Pf growth 96h: -12%; CHX counter: 21*; Lassa entry inh: 0%; Pf growth 48h: 41%; Shiga toxin inh: 109*; Marburg entry inh: 9%

How did O=C1[C@@H]2C(c3cccnc3)=NO[C@@H]2C(=O)N1c1ccc(Br)cc1 do in these assays?
Pf growth 96h: 28%; CHX counter: 1; Lassa entry inh: -11%; Pf growth 48h: 4%; Shiga toxin inh: -10; Marburg entry inh: 0%

Results for COc1ccc(-c2nc(C#N)c(NCc3ccc(C)cc3)o2)cc1OC ?
Pf growth 96h: 6%; CHX counter: 14; Lassa entry inh: -1%; Pf growth 48h: -29%; Shiga toxin inh: 51; Marburg entry inh: -10%

How did O=C(OCCN1C(=O)c2cccc3c(N4CCOCC4)ccc(c23)C1=O)c1ccccc1Cl do in these assays?
Pf growth 96h: inconclusive; CHX counter: -3; Lassa entry inh: inconclusive; Pf growth 48h: inconclusive; Shiga toxin inh: -5; Marburg entry inh: 7.1µM*

How did Cc1ccc(NC(=O)Nc2ccc(F)cc2F)c(OC(F)F)c1 do in these assays?
Pf growth 96h: -21%; CHX counter: -3; Pf growth 48h: 16%; Shiga toxin inh: 17

How did O=C1C(C2=C(O)c3ccccc3C2=O)=Nc2ccccc21 do in these assays?
Pf growth 96h: 24%; CHX counter: 25*; Lassa entry inh: inconclusive; Pf growth 48h: 6%; Shiga toxin inh: 65*; Marburg entry inh: inconclusive

How did Cc1cccc(COCC(Cc2ccccc2)N2CCN(C(=O)c3cccc(C)c3)CCC2=O)c1 (stereo unspecified) do in these assays?
Pf growth 96h: inconclusive; CHX counter: -2; Lassa entry inh: 7.3µM*; Pf growth 48h: 13µM*; Shiga toxin inh: -11; Marburg entry inh: -39%

What do the screens show for `CC(C)(C)c1ccc(C(=O)Nc2ncn[nH]2)cc1`?
Pf growth 96h: 36%; CHX counter: 33*; Lassa entry inh: inconclusive; Pf growth 48h: 42%; Shiga toxin inh: 75*; Marburg entry inh: inconclusive

What do the screens show for `Cc1ccccc1C(=O)/C(C#N)=N/Nc1c(C)n(C)n(-c2ccccc2)c1=O`?
Pf growth 96h: 12%; CHX counter: -3; Lassa entry inh: inconclusive; Pf growth 48h: 1.7µM*; Shiga toxin inh: -7; Marburg entry inh: inconclusive

How did Cc1cc2c3c(c1)C1(C(=O)N3C(C)(C)CC2C)C(C#N)=C(N)OC2=C1C(=O)CC(C)(C)C2 (stereo unspecified) do in these assays?
Pf growth 96h: inconclusive; CHX counter: -3; Lassa entry inh: -8%; Pf growth 48h: 12µM*; Shiga toxin inh: -4; Marburg entry inh: -20%

How did CCN(Cc1ccccc1)S(=O)(=O)c1ccc(C(=O)N(CCCN(C)C)c2nc3c(C)c(C)ccc3s2)cc1 do in these assays?
Pf growth 96h: inconclusive; Lassa entry inh: 2.8µM*; Pf growth 48h: inconclusive; Marburg entry inh: 6.3µM*

How did CC1CC(C)CN(CC(=O)c2c[nH]c3ccccc23)C1 (stereo unspecified) do in these assays?
Pf growth 96h: -2%; CHX counter: 5; Lassa entry inh: -1%[46.1 µM]; Pf growth 48h: -13%; Shiga toxin inh: 7; Marburg entry inh: inconclusive

Results for C[C@H](NC(=O)[C@@H]1Cc2ccccc2CN1C(=O)OC(C)(C)C)C(=O)NC1CCCCC1 ?
Pf growth 96h: 13%; CHX counter: -2; Lassa entry inh: -12%[46.1 µM]; Pf growth 48h: inconclusive; Shiga toxin inh: 32; Marburg entry inh: -28%[46.1 µM]

How did CCOC(=O)C1(CCc2ccccc2)CCN(Cc2cccc3c2OCO3)CC1 do in these assays?
Pf growth 96h: inactive; CHX counter: 0; Lassa entry inh: inconclusive; Pf growth 48h: inconclusive; Shiga toxin inh: -5; Marburg entry inh: 13µM*

What do the screens show for `CC(C)OC(=O)c1ccc(NC(=O)c2cncc(Br)c2)cc1`?
Pf growth 96h: 36%; CHX counter: 20*; Lassa entry inh: -20%; Pf growth 48h: -17%; Shiga toxin inh: 25; Marburg entry inh: 24%[46.1 µM]

Results for CC1CC(C)CN(C(=O)CN2C(=O)NC(C)(C)C2=O)C1 (stereo unspecified) ?
Pf growth 96h: 7%; Lassa entry inh: inconclusive; Pf growth 48h: inconclusive; Marburg entry inh: 20%[46.1 µM]

What do the screens show for `c1csc(C(c2nnnn2C2CCCCC2)N2CCCC3(CCCCC3)C2)c1` (stereo unspecified)?
Pf growth 96h: inconclusive; CHX counter: -1; Lassa entry inh: -1%; Pf growth 48h: 2.6µM*; Shiga toxin inh: 9; Marburg entry inh: inconclusive

Results for CC(=O)N1c2ccc(S(=O)(=O)N3CCCC3C(=O)Nc3cccc(F)c3)cc2CC1C (stereo unspecified) ?
Pf growth 96h: inconclusive; CHX counter: -2; Pf growth 48h: inconclusive; Shiga toxin inh: -2

How did CCOC(=O)c1c(C)[nH]c(C(=O)COC(=O)c2c(CC)noc2C)c1C do in these assays?
Pf growth 96h: inconclusive; Lassa entry inh: inconclusive; Pf growth 48h: inconclusive; Marburg entry inh: -1%[46.1 µM]

How did O=C(CSCC(=O)c1ccccc1)Nc1ccccc1Cl do in these assays?
Pf growth 96h: 16%; CHX counter: 13; Lassa entry inh: 7%; Pf growth 48h: 14%; Shiga toxin inh: 7; Marburg entry inh: 4%[46.1 µM]

What do the screens show for `NC(=O)c1ccc(C(F)(F)F)n(Cc2ccc(F)c(F)c2)c1=O`?
Pf growth 96h: 23%; CHX counter: 6; Lassa entry inh: -8%; Pf growth 48h: -3%; Shiga toxin inh: 6; Marburg entry inh: -7%[46.1 µM]

What do the screens show for `O=C(c1ccc(-n2cncn2)c([N+](=O)[O-])c1)N1CCN(S(=O)(=O)c2ccccc2F)CC1`?
Pf growth 96h: 11%; Lassa entry inh: inconclusive; Pf growth 48h: inconclusive; Marburg entry inh: inconclusive

How did COc1ccc(C(c2nnnn2CCc2ccccc2)N2CCN(C3CCCC3)CC2)cc1OC (stereo unspecified) do in these assays?
Pf growth 96h: 0.59µM*; CHX counter: -15; Lassa entry inh: 5%; Pf growth 48h: -19%; Shiga toxin inh: -19; Marburg entry inh: 2%
